Consider 40 compounds from PubChem BioAssay (NCI).

The panel holds about 83,000 compounds, 20% with a hit somewhere; the sample as a whole holds those more often.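 Note: values are percent growth. 100 is the growth of untreated cells, values between 100 and 0 indicate rising inhibition; between -100 and 0 indicates cell death.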 A number with no mark means an inactive call. Activity calls are given as the source filed them.

The test deals with U251 CNS. The test is described as follows: NCI-60 one-dose screen, 48 h (100 = growth as untreated, 0 = no growth, -100 = all killed). To be noted: 10 µM unless noted. The protocol:
Growth inhibition of the U251 human tumor cell line is measured as a screen for anti-cancer activity. Cells are grown in 96 well plates and exposed to the test compound for 48 hours. Compounds are tested at a single concentration, which is 10^-5 M for most compounds. The reported endpoint is percent growth (GI% or GIPRCNT), where numbers from 0 - 100% represent growth inhibition, and numbers from -100% - 0 represent cell death. For example, a value of 40 represents 60% growth inhibition. A value of 0 means no net growth occurred over the course of the experiment. A value of -40 indicates 40% of cells at the beginning of the experiment died by the end of the experiment. A value of -100 means all cells are dead at the end of the experiment.
NCI-60 Human Tumor Cell Lines Screen was performed using the standard one-dose NCI protocol, which is described in more detail at https://dtp.cancer.gov/discovery_development/nci-60/default.htm.
Compounds with GIPRCNT values below 10 were considered active. Activity score was based on GIPRCNT using the following formula: […]
Score is 0 for GIPRCNT values of 100 or above, 50 for GIPRCNT values of 0, and 100 for GIPRCNT values of -100.
On to `CCCCCCCCn1ccc2cc(NC(=O)CN3CCN(c4nc(C)cc(Cl)n4)CC3)ccc21`, for which the growth is 92.8%. Regarding `COC(=O)c1cc(-c2ccc(OC)cc2)[nH]c1N/N=C/c1c(Cl)cccc1Cl`, the growth was 7.09% (active). In the case of `O=C(/C=C/c1ccccc1)c1cccc(OCCCOc2cccc(C(=O)/C=C/c3ccccc3)c2)c1` it was 64.3%; in that of `O=C(CCCCC1CCSS1)Nc1ncnc2n[nH]c(-c3ccc(Oc4ccccc4)cc3)c12` (stereo not given), 106%; in that of `Nc1ncnc2c1N=C(c1ccc(Cl)cc1)CC(c1ccc3c(c1)OCO3)N2` (stereo not given), 92.8%. In the case of `COc1cc(C(=O)n2nc(N3CCN(C)CC3)c3cc(N)ccc32)cc(OC)c1OC` it was 31.2%; in that of `CCN1C(=O)N(CC)C2C1NN=c1s/c(=C\c3cccc([N+](=O)[O-])c3)c(=O)n12` (stereo not given), 13.7%. In the case of `CN(C)C1CCN(Cc2ccc(NC(=O)c3cncc(C#Cc4cnc(N)c5ncccc45)c3)cc2C(F)(F)F)CC1`, the growth was -51.5% (active).

Regarding `Nc1ncnc2c1N=C(c1ccc3c(c1)OCO3)CC(c1cccc(Nc3ccnc4cc(Cl)ccc34)c1)N2` (stereo not given), the growth was 26.5%.

In the case of `CCCCC(=O)c1ccco1`, the growth is 102%. In the case of `CC(O)c1cnc(/C=C2\SC(=S)N(Cc3ccccc3)C2=O)s1` (stereo not given) it was 54.9%. To `COC(=O)c1cc(-c2ccc(S(C)(=O)=O)cc2)[nH]c1N/N=C/c1c(Cl)cccc1Cl` belongs 26.8%; to `O=C1Nc2ccc(I)cc2C1=O`, 93.8%; to `C[C@]12CC[C@@H]3c4ccc(O)c([N+](=O)[O-])c4CC[C@H]3[C@@H]1CCC2=O`, 93.2%. To `N#C/C(=C/c1ccc([N+](=O)[O-])cc1)n1nnc2cc(F)c(F)cc21` belongs 59%.

Take `CC(C)(C)[Si](C)(C)O[C@H]1C(=O)C=CN2CC=C[C@@H]12`: the growth was 98.5% [100 µM]. In the case of `C=C(C)[C@@H]1CC[C@]2(C(=O)NCCNCCN)CC[C@]3(C)[C@H](CC[C@@H]4[C@@]5(C)C/C(=C/c6ccncc6)C(=O)C(C)(C)[C@@H]5CC[C@]43C)[C@@H]12` it was 91.2%; in that of `COC(=O)[C@H]1CCCN1C[C@@H](O)CN1C(=O)/C(=C\c2cc(OC)c(OC)c(OC)c2)c2ccccc21`, 87.3%; in that of `CCSc1nc(NC)c2cc(-c3ccc(C(F)(F)F)cc3)ccc2n1`, 103%. To `CN1C(=O)/C(=C/c2ccc(C(=O)Nc3ncc(Cc4ccc(Cl)cc4)s3)cc2)SC1=S` belongs 61.7%; to `CSc1nc2sc3c(c2c(=O)n1-c1ccc([N+](=O)[O-])cc1)CCCCC3`, 84.5%; to `Cn1cc(-c2nonc2-c2c[nH]c3ccc(Br)cc23)c2cc(Br)ccc21`, 42.9%.

`COc1cc(CNC(=O)CCCC/C=C/C(C)C)ccc1OCc1nnc(Nc2ccc([N+](=O)[O-])cc2)o1`: the growth is 48.6%.

Turning to `COc1ccc(-c2nc3c(c(-c4ccccc4)nn3-c3ccccc3)c(-c3ccc(N4CCN(C)CC4)cc3)c2C#N)cc1`, the growth is 77.4%.

`COCCNC(=O)c1ccc(-c2nc3ccc4[nH]ncc4c3c3c2CCCC3)cc1`: the growth was 43.4%. Regarding `O=[N+]([O-])/C(=C/C=C/c1ccccc1)c1ccccc1`, the growth is 37.2%. Regarding `CCN(CC)c1ccc(/C=C/C(=O)c2ccc(Nc3nc(Nc4ccccc4)nc(Nc4ccccc4)n3)cc2)cc1`, the growth is 43.4%. For the compound `O=C(O)[C@@H]1c2ccccc2-c2ccccc2[C@H]1C(=O)O`, the growth was 106%. `COc1ccc(C2c3sc4c(F)cccc4c3Oc3nc[nH]c(=O)c32)cc1` (stereo not given): the growth is 89.7%. For `COc1cc(OC)cc(C2=C3CC[C@@H]4[C@H](CC[C@]5(C)C(=O)CC[C@@H]45)C3=CC3C(O)c4cccnc4N4C(=O)COC234)c1` (stereo not given in full), the growth is 93.8%. To `CC(C)CCNC(=O)Cn1cccc(NC(=O)OCc2ccccc2)c1=O` belongs 101%; to `CC(C)n1cnc2c(=S)nc[nH]c21`, 98.9%; to `CCCCCCCCCCCCCCCCCCOc1ccccc1CC(=O)NCC[N+]1(C)CCCC1`, 6.79% (active).

In the case of `Oc1c(Cl)cc(Cl)c2ccc(Cn3cc(-c4ccc(C(F)(F)F)cc4)nn3)nc12`, the growth is 99.8%. In the case of `CCN1CCN(Cc2cn(CC(=O)Nc3ccc4c(ccn4Cc4ccccc4)c3)nn2)CC1` it was 96.6%. In the case of `CCOC(=O)c1c(NC(=O)c2ccc(C(C)C)cc2)sc2c(CN(C)C)c(O)ccc12` it was 6.18% (active); in that of `Cc1nc2ncnc(Cl)c2[nH]1`, 91.3%; in that of `Cc1ccccc1Cn1cnc2ccc(-c3cc(NC(=O)c4ccc(NC5CCN(C)CC5)cc4)n[nH]3)cc21`, 75.9%.

As for `O=C(Nc1ccc(NC(=O)c2cc(=O)[nH]c3ccccc23)cc1)Nc1cccc(C(F)(F)F)c1`, the growth is 19.5%. To `Cc1ccc(NC(=S)NNC(=S)NNc2ccccc2)cc1C` belongs 96.8%.
